Data from PubChem BioAssay.
Active and inactive are the calls of the source. Unless noted, how the calls were made is not given here.

How the values were obtained:
[1] = compounds binding Alexa647 anti-His antibody – biochemical, small-molecule microarray, 635 nm fluorescence, artefact control for SMM control protein annotation, primary screen (AID 1128); details: higher = more signal;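 further: score merges feature fluorescence with signal-to-noise for each printed compound spot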
[2] = test system: Human papillomavirus type 1a E7 protein (residues 1-88); experiment: HPV1a E7 small-molecule binders, primary screen, biochemical, small-molecule microarray, residues 1-88, 635 nm (AID 1129); details: small-molecule microarray binding, fluorescence 635 nm; higher = more signal
[3] = biological target: Focal adhesion kinase 1 (Homo sapiens) (UniProt Q05397); experiment: PTK2 protein binding on printed compound slides – biochemical, small-molecule microarray, 635/667 nm fluorescence, BSA, DTT, primary screen (AID 1130); details: 635 nm fluorescence, higher = more signal;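 further: composite of spot emission at 667 nm and signal to noise over triplicate slides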
Focal adhesion kinase 1 (Homo sapiens), sequence (Q05397 whole entry, looked up): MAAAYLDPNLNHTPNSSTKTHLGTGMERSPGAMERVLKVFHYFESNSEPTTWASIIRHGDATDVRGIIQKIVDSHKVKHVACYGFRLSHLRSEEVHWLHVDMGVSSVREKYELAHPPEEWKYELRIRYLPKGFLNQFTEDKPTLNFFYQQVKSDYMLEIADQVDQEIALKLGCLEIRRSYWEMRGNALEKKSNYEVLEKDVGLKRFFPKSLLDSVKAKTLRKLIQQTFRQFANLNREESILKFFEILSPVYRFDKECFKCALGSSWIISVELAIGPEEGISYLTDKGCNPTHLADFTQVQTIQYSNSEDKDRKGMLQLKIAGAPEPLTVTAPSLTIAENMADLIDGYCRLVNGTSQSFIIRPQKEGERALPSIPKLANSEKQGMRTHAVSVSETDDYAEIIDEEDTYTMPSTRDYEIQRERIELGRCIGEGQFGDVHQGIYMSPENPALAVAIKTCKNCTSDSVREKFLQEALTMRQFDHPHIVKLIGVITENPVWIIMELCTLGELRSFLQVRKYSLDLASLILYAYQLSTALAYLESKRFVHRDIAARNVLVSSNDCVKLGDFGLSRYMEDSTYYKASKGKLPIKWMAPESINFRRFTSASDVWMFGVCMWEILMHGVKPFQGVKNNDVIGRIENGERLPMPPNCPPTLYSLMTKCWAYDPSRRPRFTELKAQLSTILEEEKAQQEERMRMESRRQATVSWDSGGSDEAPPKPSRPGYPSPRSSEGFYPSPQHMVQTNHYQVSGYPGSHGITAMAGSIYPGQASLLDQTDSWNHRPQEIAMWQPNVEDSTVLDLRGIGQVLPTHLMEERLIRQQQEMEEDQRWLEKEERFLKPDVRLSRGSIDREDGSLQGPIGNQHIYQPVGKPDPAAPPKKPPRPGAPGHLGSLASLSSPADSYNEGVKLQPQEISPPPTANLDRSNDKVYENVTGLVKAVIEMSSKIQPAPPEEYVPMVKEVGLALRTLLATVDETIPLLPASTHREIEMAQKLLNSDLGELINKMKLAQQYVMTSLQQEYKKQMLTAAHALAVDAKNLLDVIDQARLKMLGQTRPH

[4] = test system: Fibrinogen (Alexa647-labelled); experiment: Alexa647-fibrinogen binding to printed small molecules – biochemical, small-molecule microarray, 635/667 nm fluorescence, artefact control for SMM control-protein annotation, profiling panel (AID 1131); details: fibrinogen-A647 binding fluorescence, higher = more signal;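 further: z-score merges 667 nm fluorescence with per-spot signal-to-noise over triplicate slides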
[5] = biological target: Follistatin (Homo sapiens) (UniProt P19883); experiment: FST protein binding to printed compounds – biochemical, small-molecule microarray, 635/667 nm fluorescence, primary screen (AID 1132); details: 635 nm fluorescence, higher = more signal
Follistatin (Homo sapiens), sequence (P19883 whole entry, looked up): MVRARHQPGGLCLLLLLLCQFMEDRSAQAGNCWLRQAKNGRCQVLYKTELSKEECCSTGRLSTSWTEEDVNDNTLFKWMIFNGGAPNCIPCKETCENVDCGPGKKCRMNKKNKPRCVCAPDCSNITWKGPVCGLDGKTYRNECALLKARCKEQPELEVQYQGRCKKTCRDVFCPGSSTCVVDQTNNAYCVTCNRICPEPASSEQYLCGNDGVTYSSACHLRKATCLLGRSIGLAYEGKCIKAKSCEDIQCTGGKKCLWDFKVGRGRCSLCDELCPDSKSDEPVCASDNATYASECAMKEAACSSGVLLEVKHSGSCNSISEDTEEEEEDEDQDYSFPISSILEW

[6] = biological target: Fibroblast growth factor 2 (Homo sapiens) (UniProt P09038); experiment: basic fibroblast growth factor binding to printed compounds – biochemical, small-molecule microarray, 635/667 nm fluorescence, primary screen (AID 1133); details: FGF2, fluorescence 635/667, higher = more signal
Fibroblast growth factor 2 (Homo sapiens), sequence (P09038 whole entry, looked up): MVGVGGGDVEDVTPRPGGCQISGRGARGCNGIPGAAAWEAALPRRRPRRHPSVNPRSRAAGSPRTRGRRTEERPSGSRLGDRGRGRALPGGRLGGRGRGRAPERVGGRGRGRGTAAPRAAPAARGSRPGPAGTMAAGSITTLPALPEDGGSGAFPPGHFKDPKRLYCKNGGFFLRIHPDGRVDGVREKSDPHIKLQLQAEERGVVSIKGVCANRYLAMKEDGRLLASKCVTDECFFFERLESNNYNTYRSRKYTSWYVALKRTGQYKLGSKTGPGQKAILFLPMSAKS

[7] = JC-1 mitochondrial potential readout, lung cancer cells – cell-based, A549, JC-1 fluorescence, basal, 24 h, 100 nL, profiling panel (AID 1138); details: higher = more signal;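 further: A549 lung adenocarcinoma cells under basal conditions with no added stimulus; test concentration not given here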
[8] = test system: Lefty1; experiment: Lefty1 protein binding to printed compounds – biochemical, small-molecule microarray, 635/667 nm fluorescence, primary screen (AID 1139); details: fluorescence 635/667, higher = more signal
[9] = test system: wheat germ agglutinin (Triticum aestivum), Alexa647-labelled; experiment: Alexa647-WGA lectin binding to printed small molecules – biochemical, small-molecule microarray, 635/667 nm fluorescence, artefact control for SMM control-protein annotation, profiling panel (AID 1140); details: WGA-A647 binding, 635 nm fluorescence, higher = more signal;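 further: score merges 667 nm feature emission with signal to noise over triplicate slides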
[10] = biological target: Luciferin 4-monooxygenase (Photinus pyralis) (UniProt P08659); experiment: inhibition of purified Photinus pyralis luciferase – biochemical, luminescence, purified enzyme, 2006 set, primary screen (AID 1141); details: purified firefly luciferase, SteadyGlo luminescence, 30 min; higher = more signal, called active from +8 up or from −8 down;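 further: cell-free assay with purified firefly luciferase at 100 ng per well in PBS; test concentration not given here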
Luciferin 4-monooxygenase (Photinus pyralis), sequence (P08659 whole entry, looked up): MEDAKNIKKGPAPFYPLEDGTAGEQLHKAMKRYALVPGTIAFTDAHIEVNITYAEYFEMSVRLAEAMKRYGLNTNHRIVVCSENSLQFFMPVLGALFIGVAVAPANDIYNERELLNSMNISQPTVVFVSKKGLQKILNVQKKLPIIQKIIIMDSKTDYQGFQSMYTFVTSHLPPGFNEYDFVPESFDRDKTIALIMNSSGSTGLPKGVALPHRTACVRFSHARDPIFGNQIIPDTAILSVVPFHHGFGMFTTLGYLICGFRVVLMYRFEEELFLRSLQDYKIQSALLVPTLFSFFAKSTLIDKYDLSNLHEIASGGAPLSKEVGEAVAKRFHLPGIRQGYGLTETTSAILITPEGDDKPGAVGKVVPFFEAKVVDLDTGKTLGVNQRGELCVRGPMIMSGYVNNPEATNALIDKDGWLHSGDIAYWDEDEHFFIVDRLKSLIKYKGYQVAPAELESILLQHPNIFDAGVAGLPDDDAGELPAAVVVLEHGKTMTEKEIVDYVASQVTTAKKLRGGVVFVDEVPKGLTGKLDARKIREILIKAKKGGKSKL

[11] = test system: Wnt5a (protein binding on small-molecule microarray); experiment: small molecules binding Wnt5a protein – biophysical, small-molecule microarray, 635/667 nm fluorescence, primary screen (AID 1142); details: 635 nm fluorescence, higher = more signal;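 further: fluorescence read at 667 nm with signal to noise per printed feature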
[12] = ATP-based viability of Huh7 replicon cells – cell-based, CellTiter-Glo luminescence, basal, 48 h, cytotoxicity control for HCV replication inhibitor project, primary screen (AID 1143); details: higher = more signal, called active from +8 up or from −8 down;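 further: Huh7 hepatoma cells carrying a hepatitis C replication reporter with no stimulus; test concentration not given here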
[13] = Pseudomonas biofilm growth suppression – PAO1 strain, BacTiter-Glo luminescence, LB-PBS, primary screen (AID 1144); details: P. aeruginosa PAO1 biofilm, 12 h, higher = more signal
[14] = basal CRE-LacZ reporter activity in PC12 – cell-based, unstimulated, primary screen (AID 1145); details: no forskolin, luminescence, 4.5 h, higher = more signal, called active from +8 up or from −8 down
[15] = forskolin-driven CRE-LacZ activity in PC12 – cell-based, CRE-LacZ reporter, forskolin-stimulated, primary screen (AID 1146); details: luminescence, 4.5 h, higher = more signal, called active from +8 up or from −8 down;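 further: PC12 cells with 6xCRE LacZ reporter stimulated by forskolin 10 µM; beta-galactosidase reporter signal reflecting CREB driven transcription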
[16] = biological target: Streptavidin (Streptomyces avidinii) (UniProt P22629); experiment: compounds binding control protein streptavidin – biophysical, small-molecule microarray, 635/667 nm fluorescence, artefact control for SMM compound annotation, primary screen (AID 1147); details: higher = more signal;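 further: signal reflects streptavidin binding to arrayed compounds as a control protein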
Streptavidin (Streptomyces avidinii), sequence (P22629 whole entry, looked up): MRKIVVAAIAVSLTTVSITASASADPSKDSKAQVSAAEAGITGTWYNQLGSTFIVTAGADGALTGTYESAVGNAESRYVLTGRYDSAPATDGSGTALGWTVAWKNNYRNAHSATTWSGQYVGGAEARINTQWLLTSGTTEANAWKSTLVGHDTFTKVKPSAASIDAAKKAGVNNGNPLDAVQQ

[17] = probe aInhba binding on compound microarray – biochemical, small-molecule microarray, 635/667 nm fluorescence, primary screen (AID 1148); details: higher = more signal;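 further: score merges 667nm spot fluorescence with signal-to-noise for antibody binding to printed compounds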
[18] = biological target: Torsin-1A (Homo sapiens) (UniProt O14656); experiment: TOR1A wild-type binding on microarray – cell lysate, small-molecule microarray, lysate, 635/667 nm, primary screen (AID 1149); details: COS7 hTOR1A-WT lysate, 635 nm fluorescence, higher = more signal
Torsin-1A (Homo sapiens), sequence (O14656 whole entry, looked up): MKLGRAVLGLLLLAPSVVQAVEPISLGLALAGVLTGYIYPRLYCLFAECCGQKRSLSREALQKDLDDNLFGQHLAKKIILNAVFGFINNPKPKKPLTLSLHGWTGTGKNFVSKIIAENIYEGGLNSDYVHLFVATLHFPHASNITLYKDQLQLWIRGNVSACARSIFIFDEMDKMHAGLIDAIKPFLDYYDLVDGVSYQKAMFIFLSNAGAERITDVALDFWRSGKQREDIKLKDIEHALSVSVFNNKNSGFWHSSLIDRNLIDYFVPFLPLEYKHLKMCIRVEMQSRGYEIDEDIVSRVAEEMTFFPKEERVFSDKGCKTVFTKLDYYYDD

[19] = biological target: Torsin-1A (Homo sapiens) (UniProt O14656); experiment: torsin A mutant lysate binding on microarrays – cell lysate, small-molecule microarray, COS7 lysate, 635/667 nm fluorescence, primary screen (AID 1150); details: COS7 hTOR1A mutant lysate, 635 nm fluorescence, higher = more signal;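 further: score pools 667 nm emission and signal to noise measuring lysate protein binding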
[20] = test system: Sonic hedgehog protein (Shh); experiment: Sonic hedgehog microarray binding compounds – biochemical, small-molecule microarray, 635/667 nm fluorescence, primary screen (AID 1151); details: 635 nm fluorescence, higher = more signal;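 further: Shh protein binding to compounds spotted on small-molecule microarray slides; score combines spot fluorescence intensity with signal-to-noise across triplicate slides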

CCOC(=O)C[C@H]1[C@H](OC(=O)c2ccc(-c3ccccc3)cc2)[C@@H](NC(=O)CC(C)C)c2cc(OCCCO)ccc2N1C(=O)c1ccccc1
composite z-score [1]: 0.281
composite z-score [2]: 0.453
composite z-score [3]: 0.513
composite z-score [4]: 0.252
composite z-score [5]: 0.249
composite z-score [6]: 0.376
z-score [7]: 1.23
composite z-score [8]: 0.369
composite z-score [9]: 0.0794
z-score [10]: -0.228 (inactive)
composite z-score [11]: 0.121
z-score [12]: -0.092 (inactive)
z-score [13]: 0.0804 (inactive)
z-score [14]: 0.469 (inactive)
z-score [15]: -0.375 (inactive)
composite z-score [16]: 0.216
composite z-score [17]: -0.0963
composite z-score [18]: -0.477
composite z-score [19]: 0.289
composite z-score [20]: 1.03

O=C1N[C@@H](Cc2ccccc2)C(=O)N2[C@@H]1C[C@@H](C(=O)O)[C@H]2c1ccc(O)cc1
composite z-score [1]: 2.01
composite z-score [2]: -0.219
composite z-score [3]: -0.11
composite z-score [4]: 0.68
composite z-score [5]: 1.35
composite z-score [6]: 1.26
z-score [7]: 0.0945
composite z-score [8]: 1.58
composite z-score [9]: 0.828
z-score [10]: -1.43 (inactive)
composite z-score [11]: 0.391
z-score [12]: -0.477 (inactive)
z-score [13]: 0.106 (inactive)
z-score [14]: 0.692 (inactive)
z-score [15]: -0.789 (inactive)
composite z-score [16]: 0.0885
composite z-score [17]: 0.25
composite z-score [18]: 0.574
composite z-score [19]: 0.533
composite z-score [20]: 2.02

[N-]=[N+]=NCc1ccccc1C[C@]1(C(=O)N2CCOCC2)COC(c2ccc(OCCCO)cc2)=N1
composite z-score [1]: 2.22
composite z-score [2]: 1.19
composite z-score [3]: 0.168
composite z-score [4]: 0.695
composite z-score [5]: 0.234
composite z-score [6]: -0.309
z-score [7]: 2.41
composite z-score [8]: -0.346
composite z-score [9]: 1.01
z-score [10]: -1.21 (inactive)
composite z-score [11]: 0.0879
z-score [12]: -3.07 (inactive)
z-score [13]: -0.983 (inactive)
z-score [14]: 1.69 (inactive)
z-score [15]: -0.931 (inactive)
composite z-score [16]: 1.6
composite z-score [17]: 0.0888
composite z-score [18]: 1.71
composite z-score [19]: 1.56
composite z-score [20]: 0.179

O=C1C2C=CC(C(O)c3cccc(O)c3)N(Nc3ccccc3)C2C(=O)N1c1ccccc1 (stereo not given)
composite z-score [1]: 0.811
composite z-score [2]: 0.452
composite z-score [3]: 0.0964
composite z-score [4]: 0.881
composite z-score [5]: 0.323
composite z-score [6]: -0.202
z-score [7]: -0.319
composite z-score [8]: -0.199
composite z-score [9]: 0.0207
z-score [10]: 0.509 (inactive)
composite z-score [11]: -0.105
z-score [12]: -2.93 (inactive)
z-score [13]: -1.06 (inactive)
z-score [14]: -0.14 (inactive)
z-score [15]: 1.37 (inactive)
composite z-score [16]: 0.318
composite z-score [17]: -0.0645
composite z-score [18]: -0.338
composite z-score [19]: -0.283
composite z-score [20]: -0.461

O=C(O)[C@@H]1C[C@@H]2C(=O)N3CCC[C@H]3C(=O)N2[C@@H]1c1cccc(OCCO)c1
composite z-score [1]: 3.41
composite z-score [2]: 1.31
composite z-score [3]: 2.47
composite z-score [4]: 0.977
composite z-score [5]: 1.41
composite z-score [6]: 1.4
z-score [7]: 0.729
composite z-score [8]: 1.7
composite z-score [9]: 1.69
z-score [10]: -0.485 (inactive)
composite z-score [11]: 1.25
z-score [12]: -0.0592 (inactive)
z-score [13]: 1.36 (inactive)
z-score [14]: 0.143 (inactive)
z-score [15]: -0.382 (inactive)
composite z-score [16]: 3.76
composite z-score [17]: 1.95
composite z-score [18]: 2.99
composite z-score [19]: 2.12
composite z-score [20]: 2.02

[N-]=[N+]=Nc1ccccc1[C@@H]1OC(c2ccc(OCCCO)cc2)=N[C@]1(Cc1ccccc1)C(=O)NCc1ccccc1
composite z-score [1]: 1.27
composite z-score [2]: 1.17
composite z-score [3]: 0.763
composite z-score [4]: 0.798
composite z-score [5]: 0.852
composite z-score [6]: 0.409
z-score [7]: -1.63
composite z-score [8]: 0.491
composite z-score [9]: 1.36
z-score [10]: -5.74 (inactive)
composite z-score [11]: 0.792
z-score [12]: -3.97 (inactive)
z-score [13]: -0.065 (inactive)
z-score [14]: 0.143 (inactive)
z-score [15]: -0.757 (inactive)
composite z-score [16]: 1.45
composite z-score [17]: 0.38
composite z-score [18]: 0.662
composite z-score [19]: 1.09
composite z-score [20]: 0.263

Cc1cccc([C@H]2C[C@H]3C(I)=C[C@@H]2C(=O)[C@]32CO2)c1
composite z-score [1]: 0.0509
composite z-score [2]: -0.479
composite z-score [3]: -0.446
composite z-score [4]: -0.775
composite z-score [5]: 0.573
composite z-score [6]: 0.437
z-score [7]: 0.33
composite z-score [8]: -0.118
composite z-score [9]: -0.412
z-score [10]: -0.303 (inactive)
composite z-score [11]: -0.243
z-score [12]: -0.478 (inactive)
z-score [13]: -0.209 (inactive)
z-score [14]: 1.76 (inactive)
z-score [15]: 1.56 (inactive)
composite z-score [16]: -0.0548
composite z-score [17]: -0.0762
composite z-score [18]: -0.404
composite z-score [19]: -0.481
composite z-score [20]: 0.0299

COc1ccc(NC(=O)O[C@H]2[C@@H]3OC(=O)[C@H](Cc4cccc(Br)c4)C/C=C/C[C@@H](Cc4cccc(Br)c4)C(=O)O[C@H]3[C@@H](OC)O[C@@H]2CO)cc1
composite z-score [1]: 0.66
composite z-score [2]: 0.632
composite z-score [3]: 1.73
composite z-score [4]: 0.145
composite z-score [5]: 0.358
composite z-score [6]: 0.293
z-score [7]: 1.69
composite z-score [8]: 1.16
composite z-score [9]: 0.464
z-score [10]: -1.29 (inactive)
composite z-score [11]: 0.232
z-score [12]: -0.878 (inactive)
z-score [13]: 0.388 (inactive)
z-score [14]: 0.753 (inactive)
z-score [15]: -0.686 (inactive)
composite z-score [16]: 0.328
composite z-score [17]: 0.318
composite z-score [18]: 0.344
composite z-score [19]: 1.34
composite z-score [20]: 0.597

O=C1C2C=CC(C(O)c3ccco3)N(Nc3ccccc3)C2C(=O)N1c1ccccc1 (stereo not given)
composite z-score [1]: -0.317
composite z-score [2]: 0.556
composite z-score [3]: -0.0201
composite z-score [4]: -1.58
composite z-score [5]: -0.118
composite z-score [6]: -1.21
z-score [7]: 1.9
composite z-score [8]: -0.907
composite z-score [9]: 0.46
z-score [10]: 1.06 (inactive)
composite z-score [11]: -0.476
z-score [12]: 0.876 (inactive)
z-score [13]: -0.497 (inactive)
z-score [14]: 0.0467 (inactive)
z-score [15]: 0.621 (inactive)
composite z-score [16]: -0.511
composite z-score [17]: -0.0963
composite z-score [18]: -1.16
composite z-score [19]: 0.746
composite z-score [20]: -0.998
